Assay results taken from PubChem BioAssay (Tox21).
Several values for one entry are separate records, joined by “and”; a condition that tells them apart may be missing. Equal values may be shown once. Records with an inconclusive call do not appear. Activity calls are given as the source filed them. Unless noted, calls follow the shape of the dose curve; as a rule, active = well fitted curve in the direction sought with a large enough effect in the repeat runs; inconclusive = weak or mixed curves; inactive = no such curve, though single readings can be large; an effect the other way counts as inactive or inconclusive.

How the values were obtained:
[1] = qHTS assay to identify small molecule antagonists of the retinoid acid receptor (RAR) signaling pathway - cell viability counter screen (AID 1159551); also: nearly all actives have a fitted effect of over 35% in size
Method in brief: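 Viability of C3RL4 cells is quantified from ATP by luminescence after 6 h treatment at 37 C with compounds and 1 uM retinol.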

[2] = qHTS assay to identify small molecule antagonists of the retinoic acid receptor (RAR) signaling pathway (AID 1159552; also: nearly all actives have a fitted effect of over 50% in size; also: potency is read from the fitted curve at half-maximal effect)
Method in brief: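 Luminescent RARE reporter read-out in C3RL4 cells: 6 hr co-treatment at 37 C of test compounds with retinol at 1 uM final. Cells plated overnight beforehand; luciferase reagent incubated 30 min at room temperature before reading.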

[3] = qHTS assay to identify small molecule antagonists of the estrogen related receptor (ERR) signaling pathway from Tox21 library - cell viability counter screen (AID 1224834); also: nearly all actives have a fitted effect of over 30% in size
Method in brief: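 In this quantitative HTS format, ERR cells receive compounds in DMSO and are incubated for 17.5 h at 37 C. Live-cell protease activity is then detected with CellTiter-Fluor.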

[4] = target: Luciferin 4-monooxygenase (Photinus pyralis) (UniProt P08659); assay: qHTS assay to identify small molecule inhibitors of firefly luciferase (AID 1224835); also: nearly all actives have a fitted effect of over 25% in size; also: potency is read from the fitted curve at half-maximal effect; as to activity change, negative = inhibition: series mostly up to about 120 µM
Method in brief: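 Quantitative HTS format; KM concentrations of both substrates. Purified P. pyralis FLuc activity quantified from luminescence images.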

[5] = qHTS assay to identify small molecule agonists of the constitutive androstane receptor (CAR) signaling pathway - cell viability counter screen (AID 1224836); also: series mostly up to about 92 µM; nearly all actives have a fitted effect of over 45% in size
Method in brief: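 Cell viability multiplexed with the CAR agonist screen: CellTiter-Fluor fluorescence after 23 hr at 37 C. HepG2-CYP2B6-hCAR cells got compounds at 15 concentrations with PK11195 at 0.75 uM final.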

[6] = qHTS assay to identify small molecule antagonists of the constitutive androstane receptor (CAR) signaling pathway - cell viability counter screen (AID 1224837); also: series mostly up to about 92 µM; nearly all actives have a fitted effect of over 45% in size
Method in brief: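 In quantitative HTS format, compounds at 15 concentrations were applied to HepG2 cells double-transfected with hCAR and CYP2B6-2.2kb under 50 nM CITCO stimulation; live-cell protease activity was read after 23 hr via CellTiter-Fluor.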

[7] = target: Nuclear receptor subfamily 1 group I member 3 (Homo sapiens) (UniProt Q14994); assay: qHTS assay to identify small molecule antagonists of the constitutive androstane receptor (CAR) signaling pathway (AID 1224838); also: nearly all actives have a fitted effect of over 40% in size
Method in brief: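 CITCO-stimulated (50 nM final) HepG2 cells stably transfected with hCAR and CYP2B6-2.2kb luciferase were exposed to compounds at 15 concentrations for 24 h at 37 C/5% CO2. A luciferase reagent was added and luminescence recorded after 30 min.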

[8] = target: Nuclear receptor subfamily 1 group I member 3 (Homo sapiens) (UniProt Q14994); assay: qHTS assay to identify small molecule agonists of the constitutive androstane receptor (CAR) signaling pathway (AID 1224839); also: nearly all actives have a fitted effect of over 15% in size; also: potency is read from the fitted curve at half-maximal effect;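 as to activation: HepG2 cells stably carrying human CAR and a CYP2B6 luciferase reporter; series mostly up to about 92 µM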
Method in brief: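 Luminescent ONE-Glo read-out after 24 hr, 37 C exposure of double-stable HepG2-CYP2B6-hCAR reporter cells to a 15-point compound series, in the presence of 0.75 uM PK11195 (final).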

[9] = qHTS assay to identify small molecule antagonists of the estrogen related receptor signaling pathway with the pleiotropic PPARgamma coactivator (PGC) from Tox21 10K library - cell viability counter screen (AID 1224840; active = well fitted cell-killing curve with a large enough effect in the repeat runs, not every such curve was filed as active; also: nearly all actives have a fitted effect of over 40% in size)
Method in brief: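 Viability counter screen, PGC/ERR cells: 17.5 h compound exposure at 37 C, CellTiter-Fluor fluorescence endpoint.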

[10] = target: Thyrotropin receptor (Homo sapiens) (UniProt P16473); assay: qHTS assay to identify small molecule agonists of the thyroid stimulating hormone receptor (TSHR) signaling pathway (AID 1224843; calls by dose curve; also: nearly all actives have a fitted effect of over 45% in size; also: potency is read from the fitted curve at half-maximal effect)
Method in brief: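 Compounds are titrated over 15 concentrations, in triplicate, onto TSHR-HEK293 cells seeded at 800/well. Plates sit 30 min at room temperature before cAMP-d2 and anti-cAMP cryptate are added; signal is read after a further hour.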

[11] = qHTS assay to identify small molecule agonists of the hypoxia (HIF-1) signaling pathway - cell viability counter screen (AID 1224844; calls by dose curve; also: nearly all actives have a fitted effect of over 50% in size; also: potency is read from the fitted curve at half-maximal effect)
Method in brief: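 Same wells as the HIF-1 reporter screen; ME-180 cells carrying HRE-bla, 17 hr treatment at 37C; CellTiter-Glo luminescence read after 30 min at room temperature.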

[12] = qHTS assay to identify small molecule antagonists of the estrogen related receptor (ERR) signaling pathway - cell viability counter screen (AID 1224818); also: series mostly up to about 46 µM
Method in brief: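 Cytotoxicity check run alongside the ERR antagonist screen: cells exposed to test compounds 17.5 h at 37 C, viability taken as CellTiter-Fluor fluorescence intensity.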

[13] = qHTS assay to identify small molecule antagonists of the estrogen related receptor signaling pathway with the pleiotropic PPARgamma coactivator (PGC) from Tox21 10K library (AID 1224841; call rule not given here; also: series mostly up to about 92 µM; actives are mostly falling curves and most rising ones were filed inactive; nearly all actives have a fitted effect of over 50% in size)
Method in brief: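 In the PGC/ERR line, DMSO solutions of test chemicals are pin-delivered to 2,000 cells/well six hours after dispensing. Following eighteen hours' incubation, One-Glo reagent is added and luminescence recorded.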

[14] = qHTS assay to identify small molecule agonists of the estrogen related receptor signaling pathway with the pleiotropic PPARgamma coactivator (PGC) from Tox21 10K library (AID 1224842); also: nearly all actives have a fitted effect of over 15% in size
Method in brief: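 PGC/ERR reporter cells (NTP line) were seeded 2,000 per well, rested 6 h at 37 C/5% CO2, then pin-dosed with compounds in DMSO for 18 h at 37 C; luciferase read by One-Glo luminescence after 30 min at room temperature.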

[15] = qHTS assay to identify small molecule agonists of the estrogen related receptor (ERR) signaling pathway (AID 1224820)
Method in brief: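 An ERR cell line provided by NTP was seeded at 2,000 cells per well and allowed to settle for 6 h before compounds in DMSO were added. After 18 h at 37 C, luciferase activity was measured by One-Glo luminescence.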

[16] = system: estrogen-related receptor alpha (ERRalpha) with PGC-1alpha coactivator, human; assay: qHTS assay to identify small molecule antagonists of the estrogen related receptor signaling pathway with the pleiotropic PPARgamma coactivator (PGC) (AID 1224821; calls by dose curve;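 also: series mostly up to about 46 µM; lower luminescence signal means antagonism of PGC/ERR signalling; nearly all actives have a fitted effect of over 50% in size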)
Method in brief: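 A PGC/ERR cell line supplied by NTP is seeded, allowed 6 h at 37 C, and treated with test compounds in DMSO for 18 h. Signal is then measured as luciferase luminescence using One-Glo.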

[17] = qHTS assay to identify small molecule agonists of the estrogen related receptor signaling pathway with the pleiotropic PPARgamma coactivator (PGC) (AID 1224823)
Method in brief: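 Compounds dissolved in DMSO are added by pin tool to PGC/ERR cells that have settled for 6 h, and incubation continues 18 h at 37 C. Reporter output is measured as One-Glo luminescence.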

[18] = qHTS assay to identify small molecule antagonists of the estrogen related receptor signaling pathway with the pleiotropic PPARgamma coactivator (PGC) cell viability counter screen (AID 1224822; also: series mostly up to about 46 µM)
Method in brief: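 Viable cell signal (CellTiter-Fluor, 30 min, 37 C/5% CO2) was measured in PGC/ERR cells after a 17.5 h compound incubation.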

[19] = qHTS assay to identify small molecule agonists of the retinoic acid receptor (RAR) signaling pathway (AID 1159553)
Method in brief: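 Compounds dissolved in DMSO were pinned onto C3RL4 cells seeded the previous day, and plates were held 6 hr at 37 C. RARE-driven luciferase output was then read by luminescence.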
% is scaled to controls: 0 for no effect and ±100 for the full control effect.

Luciferin 4-monooxygenase (Photinus pyralis), sequence (P08659 whole entry, looked up): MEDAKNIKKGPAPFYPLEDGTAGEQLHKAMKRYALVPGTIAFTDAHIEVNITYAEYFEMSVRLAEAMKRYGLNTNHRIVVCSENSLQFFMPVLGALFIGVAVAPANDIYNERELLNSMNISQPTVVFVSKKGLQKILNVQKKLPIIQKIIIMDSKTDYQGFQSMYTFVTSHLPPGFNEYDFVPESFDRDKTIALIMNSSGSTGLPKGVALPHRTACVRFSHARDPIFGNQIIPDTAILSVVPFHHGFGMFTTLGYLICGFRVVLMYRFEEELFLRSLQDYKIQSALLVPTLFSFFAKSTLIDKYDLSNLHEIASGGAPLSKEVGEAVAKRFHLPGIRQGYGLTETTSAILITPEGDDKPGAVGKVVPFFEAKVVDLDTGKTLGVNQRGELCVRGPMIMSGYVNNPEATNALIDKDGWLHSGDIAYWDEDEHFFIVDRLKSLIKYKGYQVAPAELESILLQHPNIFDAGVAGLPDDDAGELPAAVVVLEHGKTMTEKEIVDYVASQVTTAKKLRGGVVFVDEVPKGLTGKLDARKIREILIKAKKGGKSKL
Thyrotropin receptor (Homo sapiens), sequence (P16473 whole entry, looked up): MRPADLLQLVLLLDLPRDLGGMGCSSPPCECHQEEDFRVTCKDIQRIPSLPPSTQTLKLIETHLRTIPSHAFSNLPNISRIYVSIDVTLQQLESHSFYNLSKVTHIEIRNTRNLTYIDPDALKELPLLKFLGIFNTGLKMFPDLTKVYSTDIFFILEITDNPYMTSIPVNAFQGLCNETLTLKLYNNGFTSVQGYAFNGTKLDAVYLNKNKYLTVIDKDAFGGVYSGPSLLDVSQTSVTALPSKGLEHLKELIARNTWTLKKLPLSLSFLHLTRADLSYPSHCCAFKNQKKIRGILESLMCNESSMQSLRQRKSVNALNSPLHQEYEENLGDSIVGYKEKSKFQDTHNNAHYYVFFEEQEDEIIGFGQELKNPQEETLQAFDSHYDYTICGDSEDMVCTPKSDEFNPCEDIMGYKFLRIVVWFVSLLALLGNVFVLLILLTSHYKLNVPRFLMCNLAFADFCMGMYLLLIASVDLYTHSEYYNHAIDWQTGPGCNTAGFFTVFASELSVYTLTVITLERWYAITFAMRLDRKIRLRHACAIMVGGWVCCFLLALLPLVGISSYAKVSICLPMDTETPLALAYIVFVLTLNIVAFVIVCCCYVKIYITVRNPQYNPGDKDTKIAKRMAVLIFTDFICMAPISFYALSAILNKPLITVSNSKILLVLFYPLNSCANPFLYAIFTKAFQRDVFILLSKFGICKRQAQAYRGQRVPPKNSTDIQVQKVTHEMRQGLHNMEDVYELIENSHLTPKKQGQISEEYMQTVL
Nuclear receptor subfamily 1 group I member 3 (Homo sapiens), sequence (Q14994 whole entry, looked up): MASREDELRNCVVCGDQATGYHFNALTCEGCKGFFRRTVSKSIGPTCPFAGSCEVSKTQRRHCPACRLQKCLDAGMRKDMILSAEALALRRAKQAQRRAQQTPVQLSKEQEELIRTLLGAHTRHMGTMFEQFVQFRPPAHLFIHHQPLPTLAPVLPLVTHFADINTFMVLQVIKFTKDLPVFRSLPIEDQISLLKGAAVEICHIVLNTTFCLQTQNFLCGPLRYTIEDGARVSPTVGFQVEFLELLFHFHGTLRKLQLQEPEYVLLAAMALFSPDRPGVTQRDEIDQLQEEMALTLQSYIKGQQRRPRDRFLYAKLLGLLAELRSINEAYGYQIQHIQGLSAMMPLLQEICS

O=C1OC(=O)c2ccc3c4c(ccc1c24)C(=O)OC3=O
inactive: Potency [1] | Potency [2] | Potency [3] | Potency [4] | Potency [5] | Potency [6] | Potency [7] | Potency [8] | Potency [9] | Potency [10] | Potency [11]

O=S(O)O
inactive: activity change, negative = cytotoxicity [1] -0.573% [at 19 µM] | activity, negative = inhibition [2] 5.26% [at 19 µM] | viability change, negative = cytotoxic [3] 0.472% [at 19 µM] | activity change, negative = inhibition [4] -0.0072% [at 23.6 µM] | viability change, negative = cytotoxic [5] 7.71% [at 19 µM] | activity change, negative = cytotoxicity [6] -3.41% [at 19 µM] | activity, negative = inhibition [7] -9.95% [at 19 µM] | activation [8] -1.32% [at 19 µM] | viability change, negative = cytotoxic [9] -6.77% [at 19 µM] | activation [10] 2.79% [at 19 µM] | activity change, negative = cytotoxicity [11] 0.552% [at 15.8 µM]

Clc1ccc(C(c2ccccc2Cl)C(Cl)Cl)cc1 (stereo not drawn)
inactive: Potency [1] | Potency [12] | Potency [3] | Potency [4] | Potency [5] | Potency [6] | Potency [7] | Potency [9]
active: Potency [2] 54.5 µM | Potency [8] 13.7 µM and 11.9 µM | Potency [10] 12.2 µM and 5.31 µM | Potency [11] 54.9 µM

N[C@@H](CSSC[C@H](N)C(=O)O)C(=O)O
inactive: activity change, negative = cytotoxicity [1] -1.26% [at 0.349 µM] | activity, negative = inhibition [2] 36.8% [at 0.349 µM] | viability change, negative = cytotoxic [3] 4.71% [at 0.349 µM] | activity change, negative = inhibition [4] -0.457% [at 0.435 µM] | viability change, negative = cytotoxic [5] 5.67% [at 0.349 µM] | activity change, negative = cytotoxicity [6] -3.15% [at 0.349 µM] | activity, negative = inhibition [7] -10.8% [at 0.349 µM] | activation [8] -0.0368% [at 0.349 µM] | viability change, negative = cytotoxic [9] 6.11% [at 0.349 µM] | activity, negative = inhibition [13] 16.2% [at 0.349 µM] | activation [14] 4.81% [at 0.349 µM] | activation [10] 2.51% [at 0.349 µM] | activity change, negative = cytotoxicity [11] 25.3% [at 0.29 µM]

CC(=O)O[C@@H]1C[C@@H]2CC[C@@]1(C)C2(C)C
inactive: Potency [1] | Potency [2] | Potency [3] | Potency [4] | Potency [5] | Potency [6] | Potency [7] | Potency [8] | Potency [9] | Potency [10] | Potency [11]

CN1CCN(C2Cc3ccccc3Sc3ccc(Cl)cc32)CC1 (stereo not drawn)
active: Potency [2] 29.8 µM | Potency [11] 23.9 µM
inactive: Potency [1] | Potency [12] | outcome [15] | outcome [16] | outcome [17] | Potency [4] | Potency [5] | Potency [6] | Potency [8] | Potency [9] | Potency [13] | Potency [14] | Potency [10]

CN(C)c1ccc(N=NS(=O)(=O)O)cc1
active: Potency [4] 17.8 µM | Potency [8] 25.7 µM
inactive: Potency [1] | Potency [2] | Potency [12] | Potency [18] | Potency [7] | Potency [10]

Cc1c(C)n(Cc2ccccc2)c2ccc(C(=O)OCCN(C)C)cc12
active: Potency [4] 27.5 µM | Potency [8] 11.9 µM
inactive: Potency [1] | Potency [2] | Potency [19] | Potency [7] | Potency [9] | Potency [13] | Potency [10] | Potency [11]

Cc1c(C(=O)O)cccc1[N+](=O)[O-]
inactive: Potency [1] | Potency [2] | Potency [3] | Potency [4] | Potency [5] | Potency [6] | Potency [7] | Potency [8] | Potency [9] | Potency [10] | Potency [11]

O=C=NCc1cccc(CN=C=O)c1
inactive: activity change, negative = cytotoxicity [1] 2.07% [at 19 µM] | activity, negative = inhibition [2] 6.56% [at 19 µM] | viability change, negative = cytotoxic [3] 0.396% [at 19 µM] | activity change, negative = inhibition [4] 3.61% [at 23.6 µM] | viability change, negative = cytotoxic [5] -4.88% [at 19 µM] | activity change, negative = cytotoxicity [6] -0.191% [at 19 µM] | activity, negative = inhibition [7] -4.42% [at 19 µM] | activation [8] -1.77% [at 19 µM] | viability change, negative = cytotoxic [9] -5.21% [at 19 µM] | activation [10] 1.05% [at 19 µM] | activity change, negative = cytotoxicity [11] 6.46% [at 15.8 µM]

CCc1cccc(CC)c1NC(=O)C(=O)O
inactive: Potency [1] | Potency [2] | Potency [3] | Potency [4] | Potency [5] | Potency [6] | Potency [7] | Potency [8] | Potency [9] | Potency [13] | Potency [10] | Potency [11]

CCCC(CC)CCCCCCCN (stereo not drawn)
inactive: Potency [1] | Potency [2] | Potency [19] | Potency [4] | Potency [5] | Potency [6] | Potency [8] | Potency [9] | Potency [13] | Potency [14]
active: Potency [11] 50.2 µM

CCNc1nc(NC(C)CC)nc(OC)n1 (stereo not drawn)
inactive: Potency [1] | Potency [2] | Potency [3] | Potency [4] | Potency [5] | Potency [6] | Potency [7] | Potency [8] | Potency [9] | Potency [13] | Potency [14] | Potency [10] | Potency [11]

COc1ccccc1C=O
inactive: Potency [1] | Potency [2] | Potency [3] | Potency [4] | Potency [5] | Potency [6] | Potency [7] | Potency [8] | Potency [9] | Potency [10] | Potency [11]

C=C(C)CCCC
inactive: Potency [1] | Potency [2] | Potency [3] | Potency [4] | Potency [5] | Potency [6] | Potency [7] | Potency [8] | Potency [9] | Potency [14] | Potency [10] | Potency [11]

CCCCCCCCCCCCCOP(=O)(O)O
inactive: Potency [1] | Potency [2] | Potency [19] | Potency [3] | Potency [6] | Potency [7] | Potency [8] | Potency [9] | Potency [13] | Potency [14] | Potency [11]

Brc1ccccn1
inactive: Potency [1] | Potency [2] | Potency [3] | Potency [4] | Potency [5] | Potency [6] | Potency [8] | Potency [9] | Potency [10] | Potency [11]

CCOC(=O)COc1ccc(C)cc1
inactive: Potency [1] | Potency [2] | Potency [3] | Potency [5] | Potency [6] | Potency [8] | Potency [9] | Potency [10] | Potency [11]
active: Potency [4] 63.3 µM
